# Reference: PubChem BioAssay (NCATS)
# Records with an inconclusive call do not appear. The source made the active and inactive calls. Unless noted, calls come from the whole dose curve; as a rule, active = well fitted curve in the direction sought with a large enough effect; inconclusive = small, poorly fitted or top-dose-only effect, or another doubt; inactive = no such curve, though single readings can be large; an effect the other way counts as inactive or inconclusive.
# How the values were obtained:
# [1] = biological target: ATP-dependent 6-phosphofructokinase (Trypanosoma brucei brucei) (UniProt O15648); assay: qHTS Assay to Find Inhibitors of T. brucei phosphofructokinase: hit validation (AID 492961);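 note: luminescence reports ADP formed as PFK phosphorylates fructose-6-phosphate with ATP; % is set by controls: 0 for no effect and ±100 for the full control effect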
# ATP-dependent 6-phosphofructokinase (Trypanosoma brucei brucei), sequence (O15648 whole entry, looked up): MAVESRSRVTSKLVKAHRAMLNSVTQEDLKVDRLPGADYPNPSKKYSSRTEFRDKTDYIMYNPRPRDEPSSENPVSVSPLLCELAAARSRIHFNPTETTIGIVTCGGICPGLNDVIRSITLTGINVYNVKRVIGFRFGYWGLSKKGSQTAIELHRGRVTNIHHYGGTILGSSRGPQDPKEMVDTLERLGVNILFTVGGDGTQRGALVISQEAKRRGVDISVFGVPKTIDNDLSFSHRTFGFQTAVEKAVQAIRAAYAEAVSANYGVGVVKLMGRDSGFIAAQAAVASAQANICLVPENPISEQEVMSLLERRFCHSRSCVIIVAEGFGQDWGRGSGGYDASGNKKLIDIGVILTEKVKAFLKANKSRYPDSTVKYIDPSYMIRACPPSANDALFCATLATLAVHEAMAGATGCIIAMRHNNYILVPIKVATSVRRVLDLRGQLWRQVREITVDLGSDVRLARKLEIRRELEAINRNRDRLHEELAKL
# In short: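 Measures ADP output of PFK (1.25 nM) at 0.1 mM ATP, 0.5 mM F6P, pH 8.0 TEA buffer with 5 mM MgCl2. No-enzyme wells define full inhibition; uninhibited enzyme wells define zero.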
# [2] = biological target: Ubiquitin carboxyl-terminal hydrolase 1 (Homo sapiens) (UniProt O94782); assay: Inhibitors of USP1/UAF1: Pilot qHTS (AID 504865);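 note: rhodamine fluorescence freed from ubiquitin-rhodamine substrate followed over time; top concentration of the series differs between compounds; % is set by controls: 0 for no effect and ±100 for the full control effect; nearly all actives have a fitted effect of over 35% in size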
# Ubiquitin carboxyl-terminal hydrolase 1 (Homo sapiens), sequence (O94782 whole entry, looked up): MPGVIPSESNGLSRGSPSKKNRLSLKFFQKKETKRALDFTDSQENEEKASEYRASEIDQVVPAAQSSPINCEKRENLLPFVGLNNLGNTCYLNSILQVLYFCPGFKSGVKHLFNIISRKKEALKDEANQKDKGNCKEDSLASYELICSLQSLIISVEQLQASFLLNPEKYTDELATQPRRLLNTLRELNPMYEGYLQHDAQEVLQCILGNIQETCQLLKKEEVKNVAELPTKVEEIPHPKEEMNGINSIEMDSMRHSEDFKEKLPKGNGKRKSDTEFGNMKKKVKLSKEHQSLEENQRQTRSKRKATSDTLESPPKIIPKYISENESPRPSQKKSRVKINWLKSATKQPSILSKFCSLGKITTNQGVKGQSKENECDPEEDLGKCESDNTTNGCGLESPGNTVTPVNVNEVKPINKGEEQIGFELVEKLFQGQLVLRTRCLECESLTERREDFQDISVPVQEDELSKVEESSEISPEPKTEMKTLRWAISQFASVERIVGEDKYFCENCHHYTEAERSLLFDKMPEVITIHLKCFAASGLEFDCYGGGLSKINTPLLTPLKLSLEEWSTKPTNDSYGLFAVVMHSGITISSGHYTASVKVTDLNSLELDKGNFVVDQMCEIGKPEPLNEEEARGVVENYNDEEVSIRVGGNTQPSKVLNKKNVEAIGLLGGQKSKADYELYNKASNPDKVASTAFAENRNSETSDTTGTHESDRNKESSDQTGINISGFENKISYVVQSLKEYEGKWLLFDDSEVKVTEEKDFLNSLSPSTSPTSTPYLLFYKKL
# In short: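 Deubiquitinase activity followed as kinetic rhodamine fluorescence release from 150 nM Ub-Rho. 1 nM USP1/UAF1 with compound, after 15 min room-temperature preincubation, in HEPES pH 7.8 buffer containing TCEP, EDTA, BSA and Tween-20.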
# [3] = biological target: Luciferin 4-monooxygenase (Photinus pyralis) (UniProt P08659); assay: Biochemical firefly luciferase enzyme assay for NPC (AID 624030);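 note: purified P. pyralis luciferase at 10 nM with luciferin and ATP substrate; 0% = DMSO and -100% = full luciferase inhibition by PTC124 control; nearly all actives have a fitted effect of over 70% in size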
# Luciferin 4-monooxygenase (Photinus pyralis), sequence (P08659 whole entry, looked up): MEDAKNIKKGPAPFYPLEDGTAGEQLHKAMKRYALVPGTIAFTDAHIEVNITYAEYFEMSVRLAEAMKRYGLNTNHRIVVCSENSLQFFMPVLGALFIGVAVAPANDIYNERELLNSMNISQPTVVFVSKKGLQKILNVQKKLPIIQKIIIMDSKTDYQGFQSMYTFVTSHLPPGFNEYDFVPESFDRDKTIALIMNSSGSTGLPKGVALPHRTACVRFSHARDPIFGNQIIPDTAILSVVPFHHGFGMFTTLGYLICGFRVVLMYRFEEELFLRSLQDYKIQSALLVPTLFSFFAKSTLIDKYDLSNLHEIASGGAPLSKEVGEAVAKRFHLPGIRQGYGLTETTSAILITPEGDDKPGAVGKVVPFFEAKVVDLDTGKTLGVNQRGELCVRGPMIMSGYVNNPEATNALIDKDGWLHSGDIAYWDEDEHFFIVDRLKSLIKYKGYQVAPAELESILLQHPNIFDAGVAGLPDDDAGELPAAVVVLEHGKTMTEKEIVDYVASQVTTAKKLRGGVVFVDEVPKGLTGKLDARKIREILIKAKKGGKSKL
# In short: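 Direct inhibition of firefly luciferase enzyme (10 nM final, 50 mM Tris Acetate) assessed by luminescence within 5 minutes. Percent activity scaled between DMSO and PTC124 positive control, with concentration-effect curves classified by fit quality and response.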
# [4] = S16 Schwann cell viability assay (CellTiter-Glo assay) (AID 624031); note: potency is the fitted concentration of half-maximal effect; nearly all actives have a fitted effect of over 70% in size
# In short: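 Rat S16 Schwann cells without reporter constructs received compound or DMSO for 24 h at 37 °C under 5% CO2. Cellular ATP was then quantified by CellTiter-Glo luminescence, with vehicle wells defined as 0% activity and cell-free wells as reference.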
# [5] = S16 Schwann cell PMP22 intronic element firefly luciferase assay (AID 624032); note: potency is the fitted concentration of half-maximal effect; nearly all actives have a fitted effect of over 30% in size
# In short: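 Luciferase reporter of PMP22 intronic-element expression in stably transfected S16 rat Schwann cells, read by ONE-Glo luminescence after 24 h compound exposure at 37 C. Activity scaled between DMSO (0%) and positive-control PTC124; concentration-effect curves quality-classified.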
# [6] = S16 Schwann cell PMP22 intronic element beta-lactamase assay (AID 624044; calls by dose curve; note: potency is the fitted concentration of half-maximal effect; nearly all actives have a fitted effect of over 15% in size); settings: S16 rat Schwann cells, PMP22 element beta-lactamase FRET, 24 h; ratio activity, negative = inhibition: at 38.3 µM (top of the series) unless noted
# In short: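 Beta-lactamase reporter under a PMP22 intronic regulatory element in stable S16 rat Schwann cells; 24 h compound exposure. 460 nm blue signal normalized between DMSO (0%) and potassium clavulanate, with 535 nm FRET tracking viability; curves classed by r2 and response.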
# [7] = Primary qHTS for Huh7 cytotoxicity: counterscreen for inhibitors of MERS-S pseudotyped particle cell entry (AID 1479147; calls by dose curve; note: % is set by controls: 0 for no effect and ±100 for the full control effect); settings: outcome: dose series up to 57.1 µM unless noted
# [8] = Primary qHTS for inhibitors of MERS-S pseudo-typed particle cell entry (AID 1479149; calls by dose curve; note: % is set by controls: 0 for no effect and ±100 for the full control effect; nearly all actives have a fitted effect of over 60% in size); settings: outcome: dose series up to 57.1 µM unless noted
# [9] = Primary qHTS for Vero E6 cytotoxicity: counterscreen for inhibitors of SARS-S pseudo-typed particle cell entry (AID 1479150; calls by dose curve); settings: outcome: dose series up to 57.1 µM unless noted
# [10] = Cytotoxicity counterscreen for inhibitors of SARS-CoV-2 cell entry (AID 1645845; calls by dose curve; note: nearly all actives have a fitted effect of over 50% in size); settings: outcome: dose series up to 57.1 µM unless noted
# In short: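 ATP-content luminescence (ATPLite 1step, 15 min RT) read after 48 h compound exposure of Expi293F cells stably expressing human ACE2; normalized to cells-only wells and media-only wells.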
# [11] = Primary qHTS to identify inhibitors of SARS-CoV-2 cell entry (AID 1645846; calls by dose curve; note: nearly all actives have a fitted effect of over 45% in size); settings: SARS-CoV-2 pseudovirus cell entry assay, luminescence; activity change, negative = inhibition: at 57.1 µM (top of the series) unless noted
# In short: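 Entry measured by luciferase signal 48 h after adding SARS-CoV-2-S pseudotyped MLV particles to HEK293-ACE2 cells preincubated 1 h with compounds. Normalisation: bald particles and spike particles.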
# [12] = biological target: Glutathione peroxidase 1 (Homo sapiens) (UniProt P07203); assay: Primary qHTS Assay for Inhibitors of Recombinant Selenoprotein Glutathione Peroxidase 1 (GPX1) (AID 1845191); note: % is set by controls: 0 for no effect and ±100 for the full control effect; nearly all actives have a fitted effect of over 65% in size
# Glutathione peroxidase 1 (Homo sapiens), sequence (P07203 whole entry, looked up): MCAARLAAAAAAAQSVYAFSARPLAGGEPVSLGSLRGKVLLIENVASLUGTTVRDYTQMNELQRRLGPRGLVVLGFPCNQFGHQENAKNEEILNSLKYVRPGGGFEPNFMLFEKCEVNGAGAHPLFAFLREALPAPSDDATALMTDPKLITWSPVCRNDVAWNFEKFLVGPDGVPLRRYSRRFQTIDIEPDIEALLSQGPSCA
# In short: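 NADPH consumption tracked by fluorescence at 340/450 nm between t=0 and t=15 min, room temperature. Final mix: 10 nM GPX1, 100 nM glutathione reductase, 1 mM GSH, 0.5 mM NADPH, 0.5 mM cumene hydroperoxide, 0.01% BSA; 30 min compound–enzyme preincubation.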
# [13] = biological target: Phospholipid hydroperoxide glutathione peroxidase GPX4 (Homo sapiens) (UniProt P36969); assay: Primary qHTS Assay for Inhibitors of Recombinant Selenoprotein Glutathione Peroxidase 4 (GPX4) (AID 1845192); note: % is set by controls: 0 for no effect and ±100 for the full control effect; nearly all actives have a fitted effect of over 65% in size
# Phospholipid hydroperoxide glutathione peroxidase GPX4 (Homo sapiens), sequence (P36969 whole entry, looked up): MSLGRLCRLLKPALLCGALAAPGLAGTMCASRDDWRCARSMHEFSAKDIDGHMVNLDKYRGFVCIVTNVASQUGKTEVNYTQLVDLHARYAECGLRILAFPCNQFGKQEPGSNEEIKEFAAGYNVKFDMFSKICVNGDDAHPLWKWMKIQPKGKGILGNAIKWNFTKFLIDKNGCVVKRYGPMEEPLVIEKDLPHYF
# In short: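 NADPH consumption followed by fluorescence at 340/450 nm, t=0 and after 15 min at room temperature. Reaction started with cumene hydroperoxide (0.5 mM final) after 30 min compound–GPX4 preincubation; final 200 nM GPX4, 100 nM GR, 1 mM GSH, 0.5 mM NADPH.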
# [14] = qHTS profiling for inhibitors of Plasmodium falciparum proliferation (AID 504749); note: potency is the fitted concentration of half-maximal effect; nearly all actives have a fitted effect of over 60% in size; settings: P. falciparum in erythrocytes, SYBR Green DNA, 72 h
# In short: (§1)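 In a 72 h erythrocytic culture (37 C, humidified, 5% CO2) at 2.5% hematocrit and 0.3% starting parasitemia, compounds were tested; SYBR Green I in detergent lysis buffer stained parasite DNA overnight.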
# [15] = tested on: 3D7; assay: as above; settings: P. falciparum in erythrocytes, SYBR Green DNA, 72 h; series mostly up to 28.7 µM
# In short: as §1
# [16] = tested on: 7G8; assay: as above; settings: P. falciparum in erythrocytes, SYBR Green DNA, 72 h; series mostly up to 12.8 µM
# In short: as §1
# [17] = tested on: AA1029; assay: as above; settings: P. falciparum in erythrocytes, SYBR Green DNA, 72 h; series mostly up to 28.7 µM
# In short: as §1
# [18] = tested on: AS120; assay: as above; settings: P. falciparum in erythrocytes, SYBR Green DNA, 72 h; series mostly up to 28.7 µM
# In short: as §1
# [19] = tested on: ATS189; assay: as above; settings: P. falciparum in erythrocytes, SYBR Green DNA, 72 h; series mostly up to 28.7 µM
# In short: as §1
# [20] = tested on: ATS95; assay: as above; settings: P. falciparum in erythrocytes, SYBR Green DNA, 72 h; series mostly up to 28.7 µM
# In short: as §1
# [21] = tested on: C2A; assay: as above; settings: P. falciparum in erythrocytes, SYBR Green DNA, 72 h; series mostly up to 28.7 µM
# In short: as §1
# [22] = tested on: CP185; assay: as above; settings: P. falciparum in erythrocytes, SYBR Green DNA, 72 h; series mostly up to 28.7 µM
# In short: as §1
# [23] = tested on: CP191; assay: as above; settings: P. falciparum in erythrocytes, SYBR Green DNA, 72 h; series mostly up to 28.7 µM
# In short: as §1
# [24] = tested on: CP192; assay: as above; settings: P. falciparum in erythrocytes, SYBR Green DNA, 72 h; series mostly up to 28.7 µM
# In short: as §1
# [25] = tested on: CP194; assay: as above; settings: P. falciparum in erythrocytes, SYBR Green DNA, 72 h; series mostly up to 28.7 µM
# In short: as §1
# [26] = tested on: CP201; assay: as above; settings: P. falciparum in erythrocytes, SYBR Green DNA, 72 h; series mostly up to 28.7 µM
# In short: as §1
# [27] = tested on: CP203; assay: as above; settings: P. falciparum in erythrocytes, SYBR Green DNA, 72 h; series mostly up to 28.7 µM
# In short: as §1
# [28] = tested on: CP211; assay: as above; settings: P. falciparum in erythrocytes, SYBR Green DNA, 72 h; series mostly up to 28.7 µM
# In short: as §1
# [29] = tested on: CP215; assay: as above; settings: P. falciparum in erythrocytes, SYBR Green DNA, 72 h; series mostly up to 28.7 µM
# In short: as §1
# [30] = tested on: CP217; assay: as above; settings: P. falciparum in erythrocytes, SYBR Green DNA, 72 h; series mostly up to 28.7 µM
# In short: as §1
# [31] = tested on: CP237; assay: as above; settings: P. falciparum in erythrocytes, SYBR Green DNA, 72 h; series mostly up to 28.7 µM
# In short: as §1
# [32] = tested on: CP238; assay: as above; settings: P. falciparum in erythrocytes, SYBR Green DNA, 72 h; series mostly up to 28.7 µM
# In short: as §1
# [33] = tested on: CP247; assay: as above; settings: P. falciparum in erythrocytes, SYBR Green DNA, 72 h; series mostly up to 28.7 µM
# In short: as §1
# [34] = tested on: CP250; assay: as above; settings: P. falciparum in erythrocytes, SYBR Green DNA, 72 h; series mostly up to 12.8 µM
# In short: as §1
smiles,measurement,setting,value
CO[C@@H](COC(N)=O)C1=C(N2CC2)C(=O)C(C)=C(N2CC2)C1=O,Potency,[1],inactive
same,Potency,[2],inactive
same,Potency,[3],inactive
same,Potency,[4],32.2 µM (active)
same,Potency,[5],36.1 µM (active)
same,Potency,[6],354 nM (active)
same,Potency,[7],inactive
same,Potency,[8],inactive
same,Potency,[9],inactive
same,Potency,[10],inactive
same,"activity change, negative = inhibition",[11],-18.1%
same,Potency,[12],inactive
same,Potency,[13],inactive
same,Potency,[14]; parasite line A,891 nM (active)
same,Potency,[14]; parasite line B,1410 nM (active)
same,Potency,[15],1.26 µM (active)
same,Potency,[16],1.26 µM (active)
same,Potency,[17],1.41 µM (active)
same,Potency,[18],891 nM (active)
same,Potency,[19],2.82 µM (active)
same,Potency,[20],1.41 µM (active)
same,Potency,[21],794 nM (active)
same,Potency,[22],794 nM (active)
same,Potency,[23],708 nM (active)
same,Potency,[24],1.69 µM (active)
same,Potency,[25],1.69 µM (active)
same,Potency,[26],3.38 µM (active)
same,Potency,[27],1.51 µM (active)
same,Potency,[28],675 nM (active)
same,Potency,[29],1.9 µM (active)
same,Potency,[30],3.16 µM (active)
same,Potency,[31],1.26 µM (active)
same,Potency,[32],1.41 µM (active)
same,Potency,[33],708 nM (active)
same,Potency,[34],1.41 µM (active)
